Results filed as inconclusive are left out. Active and inactive are the calls of the source. Calls come from the whole dose curve; as a rule, active = well fitted curve in the direction sought with a large enough effect; inconclusive = small, poorly fitted or top-dose-only effect, or another doubt; inactive = no such curve, though single readings can be large; an effect the other way counts as inactive or inconclusive.
How the values were obtained:
[1] = Cell Viability - LYMP2-004 (AID 966); note: nearly all actives have a fitted effect of over 65% in size
Outline: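 AC50 values come from Hill modelling of concentration-dependent loss of intracellular ATP, measured by CellTiter-Glo luminescence. Human LYMP2-004 lymphoblastoid cells (2500/well) were exposed to compound for 24 h at 37 C.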

[2] = Cell Viability - LYMP2-005 (AID 967); note: series mostly up to about 92 µM
Outline: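 LYMP2-005 human lymphoblastoid cells (2500/well) were treated with compounds for 24 h at 37 C. Intracellular ATP was then measured by CellTiter-Glo luminescence after 30 min at room temperature. AC50 values came from Hill-equation fits of qHTS concentration-response data.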

[3] = Cell Viability - LYMP2-009 (AID 968); note: series mostly up to about 92 µM; nearly all actives have a fitted effect of over 55% in size
[4] = Cell Viability - LYMP2-011 (AID 969); note: nearly all actives have a fitted effect of over 60% in size
Outline: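 Cytotoxicity qHTS with ATP content as read-out: lymphoblastoid cells (2500/well) exposed to compound for 24 h at 37 C, then luciferase luminescence measured. Concentration-response data fitted with the standard Hill equation to give AC50.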

[5] = Cell Viability - LYMP2-013 (AID 970); note: series mostly up to about 92 µM; nearly all actives have a fitted effect of over 55% in size
Outline: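 qHTS cytotoxicity: ATP-dependent luminescence (CellTiter-Glo, 30 min room temperature) read after 24 h compound exposure at 37 C of 2500 LYMP2-013 lymphoblastoid cells per well. Concentration-response fitted with Hill equation to give AC50.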

[6] = Cell Viability - LYMP2-015 (AID 971); note: nearly all actives have a fitted effect of over 55% in size
Outline: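 Cytotoxicity readout: decrease in intracellular ATP (CellTiter-Glo luminescence) in 2500 LYMP2-015 lymphoblastoid cells/well after 24 h compound exposure at 37 C. Concentration-response data fitted with the standard Hill equation to give AC50.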

[7] = Cell Viability - LYMP2-017 (AID 972); note: series mostly up to about 92 µM; nearly all actives have a fitted effect of over 55% in size
Outline: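 CellTiter-Glo luminescence (cellular ATP, 30 min RT) measured cytotoxicity after 24 hr compound treatment at 37 C. Cells were a human lymphoblastoid line, LYMP2-017, plated at 2500/well and incubated 5 hr first; concentration-response fitted with Hill equation for AC50.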

[8] = Cell Viability - LYMP2-019 (AID 973); note: nearly all actives have a fitted effect of over 55% in size
Outline: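 AC50 values come from Hill-equation fits of luminescent intracellular ATP (CellTiter-Glo, 30 min, room temperature) following 24 h compound exposure at 37 C. Cells: LYMP2-019 lymphoblastoid line, 2500 per well, in complete culture medium.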

[9] = Cell Viability - LYMP2-021 (AID 974); note: nearly all actives have a fitted effect of over 55% in size
Outline: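 AC50 values come from Hill-equation fits to CellTiter-Glo luminescence (ATP content), read after 24 hour compound exposure at 37 C of 2500 LYMP2-021 lymphoblastoid cells/well; tetraoctylammonium bromide as positive control.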

[10] = Cell Viability - LYMP2-023 (AID 975)
Outline: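 Intracellular ATP, read by CellTiter-Glo luminescence, reports viability after 24 hr compound exposure at 37 C. 2500 lymphoblastoid cells/well (LYMP2-023) seeded 5 hr beforehand; Hill fits give AC50; positive control tetraoctylammonium bromide.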

[11] = Cell Viability - LYMP2-025 (AID 976); note: series mostly up to about 92 µM
Outline: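 Cytotoxicity read as loss of intracellular ATP (luciferase luminescence) after 24 h compound treatment at 37 C. Uses LYMP2-025 lymphoblastoid cells in 1536-well format; Hill-equation modelling gives AC50; tetraoctylammonium bromide as positive control.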

[12] = Cell Viability - LYMP2-002 (AID 977); note: series mostly up to about 92 µM
Outline: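 Human lymphoblastoid cells, 2500/well, complete medium; 5 h 37 C settle; compound 24 h 37 C; CellTiter-Glo, 30 min RT; luminescence. Decrease in ATP = cytotoxicity; AC50 via Hill equation.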

[13] = Cell Viability - LYMP2-006 (AID 978); note: series mostly up to about 92 µM; nearly all actives have a fitted effect of over 60% in size
Outline: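 Potency values are Hill-fit AC50s for decreases in intracellular ATP (CellTiter-Glo luminescence). LYMP2-006 lymphoblastoid cells, 2500 per well, were exposed to compound in complete culture medium for 24 hr at 37 C.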

[14] = Cell Viability - LYMP2-007 (AID 979);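 note: cells exposed to compound for 24 h before reading; nearly all actives have a fitted effect of over 60% in size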
Outline: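 AC50 values come from Hill-equation fits of luminescent intracellular ATP (CellTiter-Glo, 30 min, room temperature) following 24 h compound exposure at 37 C. Cells: LYMP2-007 lymphoblastoid line, 2500 per well, in complete culture medium.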

[15] = Cell Viability - LYMP2-008 (AID 980); note: nearly all actives have a fitted effect of over 60% in size
Outline: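 Cytotoxicity determined from ATP-dependent luciferase luminescence (CellTiter-Glo) following 24 h compound exposure of human lymphoblastoid LYMP2-008 cells at 37 C. Concentration-response data fitted to the Hill equation to give AC50.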

[16] = Cell Viability - LYMP2-012 (AID 982)
[17] = Cell Viability - LYMP2-014 (AID 983); note: series mostly up to about 92 µM; nearly all actives have a fitted effect of over 50% in size
Outline: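 Intracellular ATP loss, read by luciferase luminescence, measures acute cytotoxicity after 24 h compound exposure of lymphoblastoid LYMP2-014 cells (2500/well, 37 C). Concentration-response data fitted to the Hill equation for AC50.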

[18] = Cell Viability - LYMP2-016 (AID 984); note: nearly all actives have a fitted effect of over 55% in size
Outline: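 Cytotoxicity was scored by luminescent ATP content (CellTiter-Glo) after 24 h compound exposure at 37 C of a human lymphoblastoid line at 2500 cells/well. Concentration-response data were fitted to the Hill equation for AC50.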

[19] = Cell Viability - LYMP2-018 (AID 985); note: nearly all actives have a fitted effect of over 50% in size
Outline: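 Viability read as CellTiter-Glo luminescence (cellular ATP) after 24 hr compound exposure at 37 C of 2500 LYMP2-018 lymphoblastoid cells/well, pre-plated 5 hr. Hill-equation modelling gave AC50.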

[20] = Cell Viability - LYMP2-020 (AID 986)
Outline: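 Cytotoxicity in qHTS format: luminescent ATP readout from CellTiter-Glo after 24 h compound exposure at 37 C in complete medium. LYMP2-020 lymphoblastoid cells were seeded at 2500/well; concentration-response data fitted to the Hill equation for AC50.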

Measured: outcome

Oc1c(Cl)c(Cl)c(Cl)c(Cl)c1Cl
inactive: all assays above

Reference: PubChem BioAssay (NCATS)
